Data published in PubChem BioAssay (EPA / NIEHS).
Inconclusive results are not listed. The source made the active and inactive calls. How the source made its calls: active means hit-call score of the fitted dose curve at least 0.9, where 1 is the maximum; inconclusive means response in the unintended direction; inactive means score below 0.9.

target: Norway rat Vesicular Monoamine Transporter (VMAT2), neurotransmitter transporter, Slc18a2 (gene 25549) (UniProt Q01827); test: NVS_TR_rVMAT2: NovaScreen (NVS) Transporter Assay for Norway rat Vesicular Monoamine Transporter (VMAT2), neurotransmitter transporter (AID 2283376);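 further: actives lower the bound radioligand signal below the DMSO level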
Procedure: NVS_TR_rVMAT2 is a biochemical, single-readout assay that uses extracted gene-proteins from Rat forebrain in a tissue-based cell-free assay. Measurements were taken 1 hour after chemical dosing in a 96-well plate.NVS_TR_rVMAT2 is one of one assay component(s) measured or calculated from the NVS_TR_rVMAT2 assay. It is designed to make measurements of radioligand binding, a form of binding reporter, as detected with scintillation counting signals by Filter-based radiodetection technology.Data from the assay component NVS_TR_rVMAT2 was analyzed into 1 assay endpoint. This assay endpoint, NVS_TR_rVMAT2, was analyzed in the positive analysis fitting direction relative to DMSO as the negative control and baseline of activity. Using a type of binding reporter, loss-of-signal activity can be used to understand changes in the binding as they relate to the gene Slc18a2. Furthermore, this assay endpoint can be referred to as a primary readout, because the performed assay has only produced 1 assay endpoint. To generalize the intended target to other relatable targets, this assay endpoint is annotated to the transporter intended target family, where the subfamily is vesicular transporter.
Binding assays used specific radioligands (tritiated, iodinated) with non-radioactive competitive displacement ligands in agonist or antagonist protocols (as indicated) and various reference compounds and inhibitors to titrate specific binding to receptors and transporters. Most enzyme assays (CYPs, kinases, phosphatases, proteases, HDACs) used recombinant protein and specific substrates (fluorescence mostly, some colorimetric and radioactive) and inhibitors, followed by a biochemical separation of substrate and product. All assays for the biochemical HTS were initially run in duplicate at a single concentration (10 uM for CYP450 assays and 25 uM for all others). […] Each assay was run with positive and negative controls, and concurrent controls on every plate. The follow-up (secondary) screen tested active chemical-pairs in concentration series, as well as a few additional assays not tested in the primary screen, some selected negative inactives, and several cases re-run in the concentration series for confirmatory purposes.

Norway rat Vesicular Monoamine Transporter (VMAT2), neurotransmitter transporter, Slc18a2 (gene 25549), sequence (Q01827 whole entry, looked up): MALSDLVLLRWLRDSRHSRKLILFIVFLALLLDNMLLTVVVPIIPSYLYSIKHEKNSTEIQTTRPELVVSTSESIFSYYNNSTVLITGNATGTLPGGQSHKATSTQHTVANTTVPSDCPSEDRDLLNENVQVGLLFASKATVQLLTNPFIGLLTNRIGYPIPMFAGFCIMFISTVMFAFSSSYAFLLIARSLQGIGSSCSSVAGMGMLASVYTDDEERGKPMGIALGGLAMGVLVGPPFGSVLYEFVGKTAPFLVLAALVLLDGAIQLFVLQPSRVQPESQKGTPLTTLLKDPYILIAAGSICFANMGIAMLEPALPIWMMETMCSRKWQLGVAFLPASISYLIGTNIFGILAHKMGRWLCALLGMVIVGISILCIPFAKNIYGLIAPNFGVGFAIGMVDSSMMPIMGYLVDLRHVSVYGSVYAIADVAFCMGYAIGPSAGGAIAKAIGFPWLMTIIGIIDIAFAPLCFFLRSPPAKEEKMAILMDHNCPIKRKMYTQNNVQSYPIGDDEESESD

SMILES	outcome
COc1cccc(C=O)c1	inactive
CCCCCCCCC(=O)NCc1ccc(O)c(OC)c1	inactive
CCCCC(CC)CO[N+](=O)[O-] (stereo not given)	inactive
O=C(Cl)c1ccc(Cl)cc1	inactive
O=C(O)C(Cl)(Cl)Cl	inactive

target: human Norepinephrine Transporter (NET), SLC6A2 (gene 6530) (UniProt P23975); test: NVS_TR_hNET: NovaScreen (NVS) Transporter Assay for human Norepinephrine Transporter (NET) (AID 2283377);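 further: cell-free membrane protein extracted from CHO cells expressing human NET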;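 on AC50: displacement of radioligand from human NET seen as loss of scintillation signal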
Method in brief: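 Scintillation counts of filter-retained radioligand served as the readout, taken 1 h post-dosing in a cell-free CHO-derived system. Test chemicals ran first at 25 uM in duplicate; confirmed hits were retested across concentrations.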

human Norepinephrine Transporter (NET), SLC6A2 (gene 6530), sequence (P23975 whole entry, looked up): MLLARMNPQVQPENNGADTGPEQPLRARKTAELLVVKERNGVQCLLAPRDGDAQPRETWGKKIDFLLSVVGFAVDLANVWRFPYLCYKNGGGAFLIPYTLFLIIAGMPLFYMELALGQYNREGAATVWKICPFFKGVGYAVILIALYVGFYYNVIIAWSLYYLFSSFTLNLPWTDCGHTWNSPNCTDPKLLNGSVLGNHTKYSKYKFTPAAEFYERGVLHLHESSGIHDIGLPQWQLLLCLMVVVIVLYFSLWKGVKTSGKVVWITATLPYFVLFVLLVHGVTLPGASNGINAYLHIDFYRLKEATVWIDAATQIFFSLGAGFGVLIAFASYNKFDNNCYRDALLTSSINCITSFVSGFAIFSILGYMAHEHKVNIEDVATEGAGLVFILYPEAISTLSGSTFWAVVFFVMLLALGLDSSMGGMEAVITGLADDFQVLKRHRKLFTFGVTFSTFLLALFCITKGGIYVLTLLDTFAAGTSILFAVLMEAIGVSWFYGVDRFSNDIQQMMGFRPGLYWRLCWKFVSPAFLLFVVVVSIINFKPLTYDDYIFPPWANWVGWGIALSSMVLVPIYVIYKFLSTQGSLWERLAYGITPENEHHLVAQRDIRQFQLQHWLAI

SMILES	AC50	outcome
CCOC(=O)Nc1cccc(OC(=O)Nc2ccccc2)c1	3.25 µM (active)	–
O=C(O)C(F)(F)C(F)(F)C(F)(F)C(F)(F)C(F)(F)C(F)(F)C(F)(F)C(F)(F)C(F)(F)C(F)(F)F	–	inactive
COP(=S)(OC)Oc1cc(Cl)c(Cl)cc1Cl	–	inactive
O=C(Cl)c1ccc(Cl)cc1	–	inactive
Cc1cc(Cl)ccc1O[C@H](C)C(=O)O	–	inactive
CC(C)(C)c1cc(O)ccc1O	13.8 µM (active)	–
Oc1c(I)cc(I)cc1I	25 µM (active)	–

target: mouse Estrogen Receptor alpha (Era), Esr1 (gene 13982) (UniProt P19785); test: NVS_NR_mERa: NovaScreen (NVS) Nuclear Receptor Binding Assay for mouse Estrogen Receptor alpha (Era) (AID 2283378);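 further: hit means loss of bound radioligand signal relative to DMSO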
Method in brief: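 Cell-free radioligand binding with extracted mouse Era protein; competitive displacement of radiolabelled ligand, read by filter-based scintillation counting 18 hours after dosing. Loss of signal versus DMSO baseline taken as binding; single screening concentration 25 uM, actives followed in concentration series.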

mouse Estrogen Receptor alpha (Era), Esr1 (gene 13982), sequence (P19785 whole entry, looked up): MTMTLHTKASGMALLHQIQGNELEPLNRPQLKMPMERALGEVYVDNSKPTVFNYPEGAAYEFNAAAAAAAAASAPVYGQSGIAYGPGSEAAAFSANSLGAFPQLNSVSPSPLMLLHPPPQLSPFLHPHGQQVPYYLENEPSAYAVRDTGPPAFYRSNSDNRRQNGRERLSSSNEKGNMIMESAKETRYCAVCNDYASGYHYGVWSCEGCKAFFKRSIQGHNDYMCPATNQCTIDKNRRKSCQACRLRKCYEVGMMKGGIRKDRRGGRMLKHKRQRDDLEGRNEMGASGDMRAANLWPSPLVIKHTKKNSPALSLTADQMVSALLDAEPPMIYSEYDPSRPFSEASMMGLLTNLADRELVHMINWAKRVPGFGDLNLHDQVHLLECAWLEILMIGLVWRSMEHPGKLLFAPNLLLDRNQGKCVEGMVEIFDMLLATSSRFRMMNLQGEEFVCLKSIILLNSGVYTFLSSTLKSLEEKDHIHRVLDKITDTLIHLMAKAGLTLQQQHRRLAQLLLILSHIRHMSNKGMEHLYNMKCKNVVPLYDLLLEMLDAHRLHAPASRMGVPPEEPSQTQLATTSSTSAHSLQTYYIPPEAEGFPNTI

SMILES	outcome	AC50
Cl/C=C/Cl	inactive	–
CCOC(=O)Nc1cccc(OC(=O)Nc2ccccc2)c1	inactive	–
O=C1CCCN1	inactive	–
O=C(CCl)CCl	inactive	–
C[C@]12CC[C@H](O)CC1=CC[C@@H]1[C@@H]2CC[C@]2(C)C(=O)CC[C@@H]12	–	2.17 µM (active)
CCC[CH2][Sn]([CH2]CCC)([CH2]CCC)[O]C(=O)c1ccccc1	inactive	–
ClCC(Cl)CCl	inactive	–
COP(=O)(OC)O/C(=C\Cl)c1cc(Cl)c(Cl)cc1Cl	inactive	–
C=CC#N	inactive	–
C=CC(=O)OCCCCCC(C)C	inactive	–
CC(C)OC(=O)Nc1ccccc1	–	5.18 µM (active)
CCOP(=S)(OCC)Oc1nc(Cl)c(Cl)cc1Cl	inactive	–
Fc1ccc(C2(Cn3cncn3)OC2c2ccccc2Cl)cc1 (stereo not given)	inactive	–
CC1(C)CCC(Cc2ccc(Cl)cc2)C1(O)Cn1cncn1 (stereo not given)	inactive	–

target: Agonist Androgen Response Element (ARE), AR (gene 367) (UniProt P10275); test: OT_AR_ARELUC_AG_1440: Odyssey Thera (OT) 24-hour CHO-K1 Luciferase Assay for Agonist Androgen Response Element (ARE) (AID 2283379)
Method in brief: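 Agonist mode, 24 h exposure in CHO-K1 ARE-luciferase cells; values reflect luminescence induction over vehicle.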

Agonist Androgen Response Element (ARE), AR (gene 367), sequence (P10275 whole entry, looked up): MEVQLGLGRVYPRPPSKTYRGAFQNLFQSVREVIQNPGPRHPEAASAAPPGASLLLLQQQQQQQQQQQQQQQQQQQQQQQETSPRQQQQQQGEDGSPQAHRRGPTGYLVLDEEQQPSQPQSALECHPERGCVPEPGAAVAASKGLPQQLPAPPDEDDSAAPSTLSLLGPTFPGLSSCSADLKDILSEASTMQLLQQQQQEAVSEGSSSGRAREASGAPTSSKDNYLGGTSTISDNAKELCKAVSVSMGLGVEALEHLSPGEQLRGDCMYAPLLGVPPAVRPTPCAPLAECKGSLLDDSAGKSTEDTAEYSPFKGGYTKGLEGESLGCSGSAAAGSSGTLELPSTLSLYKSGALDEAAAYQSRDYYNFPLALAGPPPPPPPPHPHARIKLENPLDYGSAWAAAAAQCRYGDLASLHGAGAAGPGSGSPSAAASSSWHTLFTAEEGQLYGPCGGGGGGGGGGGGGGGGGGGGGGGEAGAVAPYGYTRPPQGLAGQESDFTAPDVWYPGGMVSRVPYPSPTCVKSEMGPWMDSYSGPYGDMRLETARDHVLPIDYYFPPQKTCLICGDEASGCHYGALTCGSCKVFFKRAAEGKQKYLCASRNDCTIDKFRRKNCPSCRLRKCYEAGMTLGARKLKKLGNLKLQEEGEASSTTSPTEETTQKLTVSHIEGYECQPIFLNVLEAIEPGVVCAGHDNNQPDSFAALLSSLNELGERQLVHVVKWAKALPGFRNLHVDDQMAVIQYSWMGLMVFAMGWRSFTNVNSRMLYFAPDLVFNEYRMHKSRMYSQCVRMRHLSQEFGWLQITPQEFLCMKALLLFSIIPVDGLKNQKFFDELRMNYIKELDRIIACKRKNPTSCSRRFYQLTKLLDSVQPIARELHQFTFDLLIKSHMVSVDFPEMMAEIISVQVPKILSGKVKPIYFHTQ

SMILES	outcome	AC50
Cc1ccccc1C(=O)Nc1cccc(OC(C)C)c1	inactive	–
CCC1(c2ccc(N)cc2)CCC(=O)NC1=O (stereo not given)	inactive	–
C=CC(=O)OCCCCCC(C)C	inactive	–
COP(=O)(OC)OC	inactive	–
O=c1[nH]c(=O)[nH]c(=O)[nH]1	–	17.2 µM (active)
c1cc[c]([Hg][c]2ccccc2)cc1	inactive	–
Cc1ccc2ccccc2c1C	inactive	–
CCOP(=S)(OCC)Oc1nc(Cl)c(Cl)cc1Cl	inactive	–

target: Estrogen receptor beta (Homo sapiens) (UniProt Q92731); test: OT_ER_ERbERb_1440: Odyssey Thera (OT) 24-hour HEK293T Protein-Complementation Assay for Estrogen Receptor-beta/-beta Homodimer (AID 2283380);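 further: fluorescence gain from ER beta LBD homodimer complementation read by laser scanning cytometry; scored as signal increase over DMSO baseline for both agonists and antagonists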
Method in brief: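 Fluorescence increase, nuclear for agonists or whole-cell for antagonists, relative to DMSO vehicle, quantified by laser scanning cytometer after fixation and Draq5 staining. Readout from 24 h treatment of HEK293T cells carrying complementation-paired ER beta LBD (aa 310-547).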

Estrogen receptor beta (Homo sapiens), sequence (Q92731 whole entry, looked up, the tested form may be a part): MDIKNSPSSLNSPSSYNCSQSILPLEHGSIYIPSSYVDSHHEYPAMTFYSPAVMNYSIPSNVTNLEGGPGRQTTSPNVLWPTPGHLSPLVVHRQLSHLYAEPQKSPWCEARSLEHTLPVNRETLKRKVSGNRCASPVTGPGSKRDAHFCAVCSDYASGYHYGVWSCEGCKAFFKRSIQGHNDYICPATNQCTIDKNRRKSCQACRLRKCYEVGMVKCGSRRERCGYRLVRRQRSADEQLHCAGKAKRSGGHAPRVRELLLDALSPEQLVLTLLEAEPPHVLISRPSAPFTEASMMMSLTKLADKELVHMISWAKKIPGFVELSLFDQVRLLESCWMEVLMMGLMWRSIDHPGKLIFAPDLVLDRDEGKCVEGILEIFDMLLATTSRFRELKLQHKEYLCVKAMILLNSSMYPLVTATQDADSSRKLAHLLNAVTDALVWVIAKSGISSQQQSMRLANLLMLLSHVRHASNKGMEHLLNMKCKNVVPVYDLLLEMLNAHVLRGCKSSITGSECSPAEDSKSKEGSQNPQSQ

SMILES	outcome	AC50
CCOC(=O)Nc1cccc(OC(=O)Nc2ccccc2)c1	inactive	–
CCCCCCCCc1ccc(O)cc1	–	12.3 µM (active)
Cc1ccccc1C(=O)Nc1cccc(OC(C)C)c1	inactive	–
C[C@@H]1C[C@@H]([C@H](O)CC2CC(=O)NC(=O)C2)C(=O)[C@@H](C)C1	inactive	–
O=C(O)C(F)(F)C(F)(F)C(F)(F)C(F)(F)C(F)(F)C(F)(F)C(F)(F)C(F)(F)C(F)(F)C(F)(F)F	inactive	–
C[C@H]1CCCC(=O)CCC/C=C/c2cc(O)cc(O)c2C(=O)O1	–	0.0449 µM (active)
C[C@]12CC[C@H](O)CC1=CC[C@@H]1[C@@H]2CC[C@]2(C)C(=O)CC[C@@H]12	–	3.34 µM (active)
C=CC#N	inactive	–
C=CC(=O)OCCCCCC(C)C	inactive	–
O=c1[nH]c(=O)[nH]c(=O)[nH]1	inactive	–
C=CCc1ccc(OC)cc1	inactive	–
c1cc[c]([Hg][c]2ccccc2)cc1	inactive	–
Cc1ccc2ccccc2c1C	inactive	–
CCOP(=S)(OCC)Oc1nc(Cl)c(Cl)cc1Cl	inactive	–
Fc1ccc(C2(Cn3cncn3)OC2c2ccccc2Cl)cc1 (stereo not given)	–	19.2 µM (active)
COC(=O)c1sccc1S(=O)(=O)NC(=O)Nc1nc(C)nc(OC)n1	inactive	–
